Measured values from PubChem BioAssay AID624330 (Southern Research Specialized Biocontainment Screening …, 2012).
The campaign covered roughly 340,000 compounds. About 2,100 (0.62%) were called active.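 Rule for the calls: active = first-screen hits whose inhibition reached a set limit at any dose in the follow-up dose series; inconclusive = inhibition above the set first-screen limit but never retested; inactive = the rest.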 These entries were drawn from the full list. Results with a measured potency or affinity are listed apart.

Each compound was assayed against Rac GTPase-activating protein 1 (Homo sapiens) (UniProt Q9H0H5) (assay: blockers of MgcRacGAP-driven Rac1 GTP hydrolysis – biochemical, ADP Hunter fluorescence, primary and confirmatory, confirmation (AID 624330;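 note: fluorescence reports GDP produced by GAP-driven GTP hydrolysis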)). Details: MgcRacGAP-stimulated Rac1 GTP hydrolysis, at 30 µM, stronger effect = higher value, GST-tagged Rac1 F28L mutant substrate.
Rac GTPase-activating protein 1 (Homo sapiens), sequence (Q9H0H5 whole entry, looked up): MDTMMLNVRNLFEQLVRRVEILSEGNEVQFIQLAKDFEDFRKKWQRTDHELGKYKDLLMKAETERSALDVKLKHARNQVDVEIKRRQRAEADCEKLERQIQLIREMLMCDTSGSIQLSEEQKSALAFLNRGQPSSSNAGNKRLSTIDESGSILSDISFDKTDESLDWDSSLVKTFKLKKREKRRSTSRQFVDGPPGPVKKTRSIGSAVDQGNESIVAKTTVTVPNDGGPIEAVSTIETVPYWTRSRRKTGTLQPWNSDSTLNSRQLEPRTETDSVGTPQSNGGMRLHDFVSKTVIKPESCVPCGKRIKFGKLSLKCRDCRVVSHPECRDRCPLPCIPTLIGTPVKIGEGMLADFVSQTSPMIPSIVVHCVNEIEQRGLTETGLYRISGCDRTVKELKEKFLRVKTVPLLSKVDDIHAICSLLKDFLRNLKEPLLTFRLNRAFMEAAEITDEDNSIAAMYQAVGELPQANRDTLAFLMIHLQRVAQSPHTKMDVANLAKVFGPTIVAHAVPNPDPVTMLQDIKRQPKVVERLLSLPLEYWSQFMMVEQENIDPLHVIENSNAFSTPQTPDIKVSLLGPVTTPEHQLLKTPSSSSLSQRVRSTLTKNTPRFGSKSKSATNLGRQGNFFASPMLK

inhibition, inactive:
O=c1[nH]c(CSc2ncccn2)nc2c1cnn2-c1ccccc1 9.39%
Fc1ccc(-n2cc(CNCCc3cccnc3)c(-c3ccccc3Cl)n2)cc1 5.92%
C=CC[C@@H](CC(=O)N(CCO)Cc1ccccc1)C(=O)N[C@H](COC(=O)[C@@H](CC=C)Cc1ccc(F)cc1)C(C)(C)C 4.96%
CC1(C)CC(=O)C(CC2C(=O)CC(C)(C)CC2=O)C(=O)C1 12.9%
COC(=O)c1cccnc1SCc1ccccc1 3.27%
CCOc1ncccc1C(=O)Nc1cccc(S(=O)(=O)N2CCOCC2)c1 3.19%
COC(=O)CCNC(=O)Cn1cnc2sc3c(c2c1=O)CCCC3 3.18%
CC1(C)CC(=O)N(Cc2ccccc2)C(=O)C1 2.51%
O=C(NCCc1ccc(F)cc1)C(=O)NCC1CCCN1S(=O)(=O)c1cccs1 (stereo not drawn) -7.17%
COc1cc(/C=N/NC(=O)C(=O)NCc2ccco2)ccc1O 17.7%
COC(=O)c1ccc(/C=N\NC(=O)CC(=O)NCCc2ccccc2)cc1 0.63%
COc1ccc(/C=N/NC(=O)/C(=C/c2ccccc2)CCO)cc1 8.48%
COc1ccc(/C=N/NC(=O)CC(=O)NCCc2ccccc2)cc1OC 1.81%
CC(C(=O)Nc1ccc(S(=O)(=O)N2CCOCC2)cc1)N1CCN(c2ccccn2)CC1 (stereo not drawn) -2.88%
CCc1cc(C(=O)OC)c(NC(=O)CC2NCCNC2=O)s1 (stereo not drawn) 0.55%
OC(COc1ccccc1Br)CN1CCNCC1 (stereo not drawn) 1.5%
CC(C)OCC(O)CN1CCNCC1 (stereo not drawn) 5.48%
CC(C)CN(CC(C)C)C(=O)C12CCC(C)(C(=O)C1)C2(C)C (stereo not drawn) -15.8%
Cc1ccc(NC2CCCN(C(=O)c3cccs3)C2)cc1C (stereo not drawn) 22.5%
CCOc1ccc(OCc2ccc(C(=O)N3CCCC(C)C3)cc2)cc1 (stereo not drawn) 0.96%
Cc1ccc(NC(=O)CN2CCCCCC2)cc1Br 24.2%
O=C(Cc1ccccc1)N/N=C/c1cc(Br)cs1 10.7%
Cc1ccc(NC(=O)CN2CCCC2)cc1Br 30.6%
CN1CCN(CC(=O)Nc2ccccc2Oc2ccccc2)CC1 4.33%
CCCCCNCC(=O)Nc1cc(C(F)(F)F)ccc1OCCOC 29.2%
COCCOc1ccc(C(F)(F)F)cc1NC(=O)c1ccc(C(F)(F)F)cc1 -6.51%
COc1ccccc1NC(=O)CN1CCN(c2ccccc2)CC1 3.59%
Cc1nccn1CC(=O)N/N=C/c1cc(Br)cs1 3.63%
O=C(CNC(=O)c1ccccc1)NCC(O)c1ccc([N+](=O)[O-])cc1 (stereo not drawn) -4.75%
CCOCCCNC(=O)Cn1cnc2sc(C)c(S(=O)(=O)N3CCN(c4ncccn4)CC3)c2c1=O 2.97%
CC(C)C[C@H]1CN([C@@H](Cc2ccc(O)cc2)CN2CCC[C@@H]2CN2C(=O)C(=O)NC[C@@H]2Cc2ccccc2)C(=O)C(=O)N1CC1CCCCCC1 10.4%
O=C(CNC(=O)c1ccco1)NCc1ccc2c(c1)OCO2 3.26%
C=CCn1c(-c2ccc(Cl)cc2)cnc1SC(C)C(N)=O (stereo not drawn) 13.8%
CCOc1cc(N2CCOCC2)c(OCC)cc1NC(=O)c1ccc2ncsc2c1 9.53%
Cn1c(=O)c2[nH]c(Cc3cccc(O)c3)nc2n(C)c1=O -6.27%
O=C(Nc1ccc2c(c1)OCO2)O[C@@H]1C[C@H]2CCC(=O)N3CC[C@@H](C1)[C@@H]23 5.22%
COc1ccc(CN2CCNC(=O)C2CC(=O)NCCc2nc(C)c3c(n2)CCC3)cc1C (stereo not drawn) 3.36%
Cc1ccc(NC(=O)CCN2CCN(CCO)CC2)cc1Br 7.64%
COc1ccc(N)cc1NC(=O)CN1CCCC1 30%
CCCCOc1ccc(NC(=O)CN2CCN(C(=O)OCC)CC2)cc1 23.5%
CCOC(=O)N1CCN(CC(=O)Nc2ccc(C)c(Br)c2)CC1 19.6%
CCCCOc1ccc(NC(=O)CN2CCN(Cc3ccccc3)CC2)cc1 2.92%
Cc1ccc(N)cc1NC(=O)CN1CCOCC1 9.26%
CCOc1ccccc1NC(=O)CSC1=NN2CCCC(=O)N=C2S1 4.37%
O=C(Cc1nnc(NC(=O)Nc2ccccc2)s1)NCc1ccccc1 11.4%
O=C(Cc1ccccc1)NCCSCc1ccccc1 10.9%
CC(=O)NS(=O)(=O)c1ccc(NC(=O)c2cccc3ccccc23)cc1 5.73%
COC(=O)c1ccccc1NC(=O)c1cc(-c2ccc(C)cc2)on1 -6.22%
N#CCCN1CCN(C(=S)c2ccc(-c3cccc(Cl)c3)o2)CC1 6.88%
Cc1ccc(N=c2ssnc2Cl)cc1 9.47%
Clc1nssc1=Nc1nncs1 20.4%
CCCCCCCNC(=O)C1(CC2CC(c3ccccc3)=NO2)CCN(C(=O)c2ccccc2)CC1 (stereo not drawn) 7.41%
O=C(Cc1cccc(C(F)(F)F)c1)N1CCCC1 1.4%
COc1ccc(Br)cc1/C=N/NC(=O)CN1CCN(Cc2ccccc2)CC1 2.09%
COc1ccc(C(=O)N/C(=C\c2cn(S(=O)(=O)N(C)C)c3ccccc23)C(=O)N2CCCC2)cc1 12%
CCOc1cc(/C=N/n2nnnc2N)ccc1OCc1c(C)no[n+]1[O-] 7.97%
O=C(/C=C/c1ccccc1)NC(=O)c1ccccc1O 11.1%
O=C(/C=C/c1ccc(Br)cc1)NC(=O)c1ccccc1O 0.42%
CCN(CC)C(=O)c1[nH]cnc1C(=O)N[C@@H](CC(C)C)C(=O)OC(C)(C)C 8.38%
COc1ccc2c(c1OC)C(=O)OC2CC(=O)c1ccc(O)cc1 (stereo not drawn) 12.6%
COc1ccc(C(=O)CC2OC(=O)c3c2ccc(OC)c3OC)cc1 (stereo not drawn) -2.86%
COc1cc(S(=O)(=O)N2CCCCC2)ccc1NC(=O)c1ccncc1 4.39%
O=C(NCc1ccccc1)c1n[nH]nc1-c1ccccc1O -8.5%
Nc1nc(N)c(N=Nc2ccccc2)c(=O)[nH]1 2.34%
Nc1nc(N)c(N=Nc2ccc(C(=O)O)cc2)c(N)n1 -11.2%
C[C@H](CO)N1C[C@H](C)[C@@H](CN(C)S(C)(=O)=O)Oc2ccc(NC(=O)CCN3CCOCC3)cc2C1=O 3.2%
COc1ccc(/C=N/Nc2nc(N3CCCC3)nc(N3CCCC3)n2)cc1 3.1%
COc1ccc(/C=N/Nc2nc(N3CCCCC3)nc(N3CCCCC3)n2)cc1[N+](=O)[O-] -0.88%
C(=N\Nc1nc(N2CCCC2)nc(N2CCCC2)n1)/c1ccncc1 -2.52%
O=[N+]([O-])c1cc(/C=N/Nc2nc(N3CCCCC3)nc(N3CCCCC3)n2)ccc1O 9.9%
CCOc1ccc(/C=N/Nc2nc(N3CCCC3)nc(N3CCCC3)n2)cc1OC 3.96%
CCOc1cc(/C=N/Nc2nc(N3CCCC3)nc(N3CCCC3)n2)ccc1O 26.7%
Cn1c(=O)c2ncn(CC(=O)NCCOCc3ccccc3Cl)c2n(C)c1=O 0.57%
O=C(CS(=O)CC(=O)Nc1cccnc1)Nc1ccc(F)cc1 (stereo not drawn) 5.58%
CCOc1ccccc1/C=C(\C#N)C(=O)Nc1cccc(C(=O)O)c1 -4.51%
CCCCN(C(=O)C1CCN(C(=O)c2ccccc2C)CC1)c1c(N)n(CCCC)c(=O)[nH]c1=O 4%
O=C(O)COCC(=O)Nc1ccc2c(c1)ncn2CCc1ccccc1 2.87%
NC(=O)c1ccc(NC(=O)c2cncn2-c2ccccc2)cc1 1.08%
CC(C)(C)C1CCC(=O)N(CCOc2ccccc2)CC1 (stereo not drawn) 5.11%
CCN(c1ccccc1)S(=O)(=O)c1ccc(N2CCN(c3ccc(OC)cc3)CC2)nc1 4.13%
CCN(c1ccccc1)S(=O)(=O)c1ccc(N2CCN(c3ccccc3O)CC2)nc1 5.54%
CN1/C(=C\C(=O)c2cccc([N+](=O)[O-])c2)Sc2ccccc21 10.8%
CSCCC(NC(=O)c1ccc([N+](=O)[O-])cc1Cl)C(=O)OCC(=O)NC(=O)CN1CCCC1=O (stereo not drawn) -5.24%
CCOc1ccc(S(=O)(=O)N2CCN(Cc3ccccc3)CC2)cc1 -12%
CCOc1ccc(CN2CCN(S(=O)(=O)c3ccc(NC(C)=O)cc3)CC2)cc1OC 10.5%
Cc1ccc(S(=O)(=O)NCCC(=O)N2CCN(c3ccccc3)CC2)cc1C -2.5%
O=C(COC(=O)Cn1cnc2ccccc21)NCCCc1ccccc1 0.48%
O=C(CNCc1cccc(Cl)c1)N1CCc2ccccc2C1 30.6%
O=C(CNCc1ccc(Cl)cc1)N1CCc2ccccc2C1 25.8%
CN(Cc1ccc(N(C)C)cc1)C(=O)c1cc2ccccc2o1 2.93%
C#CCOCCOCCOCCNc1nc(N2CCN(C(=O)Cn3cc(CCO)nn3)CC2)nc(N2CCN(C(=O)[C@H]([C@@H](C)CC)n3cc(CCCN=C(N)N)nn3)CC2)n1 -0.25%
O=C(Cc1ccc([N+](=O)[O-])cc1)Nc1cccc(C(=O)N2CCCCC2)c1 6.71%
N/C(COc1ccc(Cl)cc1Cl)=N\O 7.42%
